Source: PubChem BioAssay
Compounds with a hit are over-represented: about 1% of the library has one in this group of screens.
PKA inh: inhibitors of human PKA kinase activity, primary screen, biochemical, ATP-depletion luminescence, Kemptide substrate; 65,000 compounds, 0.1% hits; cAMP-dependent protein kinase catalytic subunit alpha (Homo sapiens), P17612; inhibition, % at 6 µM; PKA Kemptide phosphorylation, Kinase-Glo ATP luminescence;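 active means inhibition above the screen-wide mean inhibition plus 3 SD, cut at about 21% in these data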
Hsp90 block: tumor Hsp90 inhibitors, primary screen, cell lysate, fluorescence polarization, NCI-N417 lysate. Cy3B-geldanamycin FP displacement. inhibition, % at 30 µM. 64,000 compounds, 0.35% hits;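 active means inhibition above 50%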
Cdc25B block: inhibitors of Cdc25B phosphatase catalytic domain, primary screen, biochemical, OMFP fluorescence; 65,000 compounds, 0.1% hits; recombinant Cdc25B, OMFP fluorescence Ex485/Em525; M-phase inducer phosphatase 2 (Homo sapiens), P30305; AID 368, 2006; inhibition, %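 (compounds tested at 10 µM final in the well)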; in the data active means inhibition above about 50%
SK-BR-3 tox 24h: SK-BR-3 proliferation inhibitors, primary screen, cell-based, human, 24 h; SK-BR-3 viability, CellTiter-Glo ATP luminescence; active compounds read low; viability, % at 10 µM; AID 847, 2007; 41,000 compounds, 0.47% hits;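 active means viability at or below the median of all test compounds minus 3 SD, in both replicates if run twice, cut at about 45% in these data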
ROCK2 blocker: inhibitors of human ROCK2 kinase, primary screen, biochemical, high-throughput, luminescence. 60,000 compounds, 0.35% hits. AID 604, 2007. Rho-associated protein kinase 2 (Homo sapiens), O75116. inhibition, % at 6 µM. purified ROCK2, Kinase-Glo ATP depletion luminescence;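 active means inhibition above the screen-wide mean inhibition plus 3 SD, cut at about 18% in these data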
DUSP1 inh: MKP-1 phosphatase inhibitors, primary screen, biochemical, in vitro. Dual specificity protein phosphatase 1 (Homo sapiens), P28562. recombinant MKP-1, OMFP hydrolysis fluorescence. inhibition, %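 (compounds tested at a single concentration somewhere between 10 and 100 µM)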. 65,000 compounds, 0.15% hits. AID 374, 2006;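 active means inhibition above about 50%, limit read from the data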
Target sequence (P28562 whole entry, looked up): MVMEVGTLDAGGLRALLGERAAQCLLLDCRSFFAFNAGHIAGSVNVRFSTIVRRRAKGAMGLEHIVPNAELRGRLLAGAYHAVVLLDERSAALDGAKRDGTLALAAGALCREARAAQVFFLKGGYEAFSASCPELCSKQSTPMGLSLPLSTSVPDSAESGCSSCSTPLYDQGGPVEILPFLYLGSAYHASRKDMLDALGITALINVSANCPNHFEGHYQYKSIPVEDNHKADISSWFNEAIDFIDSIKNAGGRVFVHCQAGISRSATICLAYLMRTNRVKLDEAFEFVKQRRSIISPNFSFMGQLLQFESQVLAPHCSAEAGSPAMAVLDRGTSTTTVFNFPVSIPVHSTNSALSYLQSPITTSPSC
Numbers stand for hits.

Cc1cccc(N2CCN(S(=O)(=O)c3ccc4c(c3)CCN4C(=O)CCC(=O)O)CC2)c1C was read as PKA inh inactive, Hsp90 block inactive, Cdc25B block inactive, ROCK2 blocker inactive and DUSP1 inh 51.
CCOc1ccc2nc3ccc4[nH]onc4c3c2c1 was read as PKA inh 35, Hsp90 block inactive, Cdc25B block inactive, SK-BR-3 tox 24h inactive, ROCK2 blocker inactive and DUSP1 inh inactive.
Screening CCOCCCNC(=O)C(NC(=O)CC1NC(=O)NC1=O)c1ccc(Cl)cc1 (stereo unspecified) returned PKA inh inactive, Cdc25B block inactive, SK-BR-3 tox 24h 44 and DUSP1 inh inactive.
`COc1cc(NC(=O)c2ccco2)c(OC)cc1NC(=O)CSc1nnc(-c2cccs2)n1C` gave PKA inh inactive, Hsp90 block inactive, Cdc25B block inactive, SK-BR-3 tox 24h 42, ROCK2 blocker inactive and DUSP1 inh inactive.
`O=C(CSc1nc2c(cnn2-c2ccccc2)c(=O)[nH]1)c1ccc(Cl)cc1` gave PKA inh inactive, Hsp90 block inactive, Cdc25B block inactive, ROCK2 blocker inactive and DUSP1 inh 56.
Cn1c(CNC(=O)Nc2cccc(Cl)c2)nnc1SCc1ccccc1 was read as PKA inh inactive, Hsp90 block inactive, Cdc25B block inactive, SK-BR-3 tox 24h inactive, ROCK2 blocker inactive and DUSP1 inh inactive.
Screening COc1ccc(OC)c(/C=N/c2oc(-c3ccco3)c(-c3ccco3)c2C#N)c1 returned PKA inh inactive, Hsp90 block 55, Cdc25B block inactive, SK-BR-3 tox 24h inactive, ROCK2 blocker inactive and DUSP1 inh inactive.
Screening CCCn1cnc2c(cnn2-c2ccc(F)cc2)c1=O returned PKA inh inactive, Hsp90 block inactive, Cdc25B block inactive, ROCK2 blocker inactive and DUSP1 inh inactive.
For CCCSc1nc2c(cnn2-c2ccccc2)c(=O)[nH]1 the results were PKA inh inactive, Hsp90 block inactive, Cdc25B block inactive, ROCK2 blocker inactive and DUSP1 inh inactive.
For CCCc1nnc(SCC(=O)N2CCOCC2)n1CCCOC the results were PKA inh inactive, Hsp90 block inactive, Cdc25B block inactive, SK-BR-3 tox 24h inactive, ROCK2 blocker inactive and DUSP1 inh inactive.
Cc1ccc(-c2nc(-c3ccccc3)no2)c(Cl)c1 was read as PKA inh inactive, Hsp90 block inactive, Cdc25B block inactive, ROCK2 blocker inactive and DUSP1 inh inactive.
Screening O=C(O)CCC(=O)N1CCc2cc(S(=O)(=O)N3CCN(c4ccc(F)cc4)CC3)ccc21 returned PKA inh inactive, Hsp90 block inactive, Cdc25B block inactive, ROCK2 blocker inactive and DUSP1 inh inactive.
CCOC(=O)/C=C/S(=O)(=O)c1ccc(NC(C)=O)cc1 was read as PKA inh inactive, Hsp90 block inactive, Cdc25B block inactive, SK-BR-3 tox 24h 3.0, ROCK2 blocker inactive and DUSP1 inh inactive.
Screening O=C(Nc1nc(-c2ccccn2)cs1)C1COc2ccccc2O1 (stereo unspecified) returned PKA inh inactive, Hsp90 block inactive, Cdc25B block inactive, ROCK2 blocker inactive and DUSP1 inh inactive.
Screening O=C(Nc1nc(-c2ccc3c(c2)OCO3)cs1)C1COc2ccccc2O1 (stereo unspecified) returned PKA inh inactive, Hsp90 block 91, Cdc25B block inactive, ROCK2 blocker inactive and DUSP1 inh inactive.
CC(=O)Oc1cccc2c1C(=O)c1c(OC(C)=O)cc(C(=O)O)cc1C2=O was read as PKA inh inactive, Hsp90 block 102, Cdc25B block inactive, SK-BR-3 tox 24h inactive, ROCK2 blocker inactive and DUSP1 inh inactive.
CCOC(=O)c1ccc(N2Cc3ccccc3C2)cc1O was read as PKA inh inactive, Hsp90 block inactive, Cdc25B block inactive, SK-BR-3 tox 24h inactive, ROCK2 blocker inactive and DUSP1 inh inactive.
Screening O=C(Nc1ccncc1)Nc1ccc(F)cc1F returned PKA inh inactive, Hsp90 block inactive, Cdc25B block inactive, SK-BR-3 tox 24h inactive, ROCK2 blocker 23 and DUSP1 inh inactive.
